High-throughput results from PubChem.
Only some compounds are listed: those with a hit (about 21% of all), similar ones and a draw of the others.
ClpP mod: qHTS Assay for Activators of ClpP; ATP-dependent Clp protease proteolytic subunit (Bacillus subtilis (strain 168)), P80244; purified B. subtilis ClpP, FRET peptide cleavage, 20 min; Potency, µM (highest dose often 57.5 µM), for inactives: top-dose activity change, negative = active; 1.9% of 340,000 active; AID 651965, 2013; active = well fitted falling curve with a large enough effect; inconclusive = small, poorly fitted or top-dose-only effect; inactive = no such curve, though single readings can be large or run the other way; also: potency is read from the fitted curve at half-maximal effect; the source files actives as falling curves though it sought activators and does not explain the sign; nearly all actives have a fitted effect of over 65% in size
Target sequence (P80244 whole entry, looked up): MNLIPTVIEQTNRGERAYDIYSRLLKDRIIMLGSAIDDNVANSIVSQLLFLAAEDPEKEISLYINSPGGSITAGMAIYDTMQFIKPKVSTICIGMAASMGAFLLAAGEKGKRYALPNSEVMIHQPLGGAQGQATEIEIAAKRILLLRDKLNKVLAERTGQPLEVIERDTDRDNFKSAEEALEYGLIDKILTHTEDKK
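Purified B. subtilis ClpP, 10 microg/mL final in Tris/HCl pH8 with KCl, BSA, glycerol and Tween-20, cleaved an Abz/nitrotyrosine-quenched decapeptide. Fluorescence (ex 320, em 430) was read at 0 and 20 min at room temperature. Delta was normalized to 5.8 microM ADEP and DMSO/no-enzyme controls.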
D3 antag: qHTS of D3 Dopamine Receptor Antagonist: qHTS | 2.5% of 360,000 active | AID 652054, 2013 | D3R cells, DiscoveRx beta-arrestin luminescence, antagonist mode; stronger effect = lower value | D(3) dopamine receptor (Homo sapiens), P35462 | max response, negative = inhibition, %; in the data active = max response below about -50%; inconclusive = no clear call, values can overlap the other calls; also: % is scaled to controls: 0 for no effect and ±100 for the full control effect
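Cells plated overnight at 1500 cells/well, then exposed to library compounds with dopamine controls for 90 minutes at 37 degrees C. DiscoveRx reagent added for 30–60 minutes at room temperature; luminescence read, quantitative HTS format.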
IL1B secr inh: qHTS for Inhibitors of Inflammasome Signaling: IL-1-beta AlphaLISA Primary Screen; THP-1 LPS/ATP IL-1B secretion, AlphaLISA, 16 h; stronger effect = lower value; 4.7% of 360,000 active; activity change, % at 57.5 µM; AID 743279, 2014; in the data active = activity change below about -50%; inconclusive = mostly about -30% to -49%; also: % is scaled to controls: 0 for no effect and ±100 for the full control effect
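THP-1 cells pretreated 1 hr with compounds (up to 57.5 uM final), then stimulated with LPS (250 ng/mL final) plus ATP (1.25 mM final); secreted IL-1B measured by AlphaLISA after 16 hr, decreased signal indicating inhibition.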
D3 ag: qHTS of D3 Dopamine Receptor Agonist: qHTS. D3R DiscoveRx beta-arrestin cells, luminescence, 90 min. max activation, %. 0.58% of 410,000 active. AID 652048, 2013; in the data active = max activation above about 30%; also: 0% is about no effect
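Agonist mode: compounds and dopamine controls were applied to plated cells for 90 min at 37 degrees C after an overnight attachment at 1500 cells/well. Luminescent read-out followed 30 - 60 minutes at room temperature with DiscoveRx detection reagent.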
TDP1 cell noCPT: qHTS for Inhibitors of human tyrosyl-DNA phosphodiesterase 1 (TDP1): qHTS in cells in absence of CPT | AID 686978, 2013 | 15% of 420,000 active | Potency, µM (series often up to 46.2 µM), without a hit: top-dose activity change, negative = growth inhibition, most hits filed as inhibitors | DT40 Tdp1-/- hTDP1 cells, no CPT, ATP luminescence, 48 h; also: potency is read from the fitted curve at half-maximal effect; % is scaled to controls: 0 for no effect and ±100 for the full control effect; nearly all actives have a fitted effect of over 55% in size
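Growth of hTDP1-complemented DT40 Tdp1-knockout cells is measured by ATP luminescence after at least 48 hr compound exposure at 37 °C, with DMSO substituting for the 20 nM CPT used in the parallel screen.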
TDP1 cell CPT: qHTS for Inhibitors of human tyrosyl-DNA phosphodiesterase 1 (TDP1): qHTS in cells in presence of CPT | AID 686979, 2013 | 12% of 420,000 active | chicken DT40 Tdp1-/-;hTDP1 cells + 20 nM CPT, ATP luminescence, 48 h | Potency, µM (series often up to 46.2 µM), for the others: top-dose activity change, negative = growth inhibition, actives largely listed as inhibitors; also: potency is read from the fitted curve at half-maximal effect; % is scaled to controls: 0 for no effect and ±100 for the full control effect; nearly all actives have a fitted effect of over 55% in size
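Chicken DT40 Tdp1-/- cells complemented with human TDP1, 400 cells/well, exposed to compounds plus 20 nM camptothecin for at least 48 h at 37 C; viability read as ATP content by CellTiter-Glo luminescence.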
* hit, by the source's call; ? = inconclusive; nt = no result given; [ ] = remark or other dose. Unless noted, calls follow the shape of the dose curve; as a rule, active = well fitted inhibition curve with a large enough effect; inconclusive = small, poorly fitted or top-dose-only effect; inactive = flat fitted curve, though single readings scatter.

SMILES	ClpP mod	D3 antag	IL1B secr inh	D3 ag	TDP1 cell noCPT	TDP1 cell CPT
CCOC(=O)Nc1cc2c(c(N)n1)N=C(c1ccccc1)CN2	-21%	?	5	-17	0.041µM*	0.21µM*
Cc1ccccc1-c1nc(CN2CCC(C(=O)NCCCN3CCCC3)CC2)c(C)o1	-3%	-57*	-26	-3	?	?
COc1ccc(C(c2c(N)[nH]c(=S)[nH]c2=O)c2c(N)[nH]c(=S)[nH]c2=O)cc1	-2%	45	17	-8	-12%	2%
CCCCNC(=S)N=Nc1c(O)n(Cc2ccccc2)c2ccccc12	-1%	?	-27	0	2.6µM*	16µM*
CN(C)c1ccc(C(CNC(=O)COc2ccccc2)N2CCOCC2)cc1 (stereo not drawn)	2%	nt	nt	1	-24%	-15%
CC(C)NC(=S)N/N=C1\CCCCC1C1CCCCC1 (stereo not drawn)	-2%	?	0	-5	2.9µM*	5.8µM*
COCCN(C(=O)c1ccccc1Oc1ccccc1)c1c(N)n(CC(C)C)c(=O)[nH]c1=O	-3%	-9	5	-2	-2%	-7%
Cc1ccc(CSc2nc(=O)c3c(n2C)NC(=O)CC3c2ccc(OC(C)C)cc2)cc1 (stereo not drawn)	-2%	nt	nt	-10	-15%	?
Cc1ccc2c(c1)COc1c3ccc(C(=O)N[C@@H](C)CO)cc3nn1-2	4%	19	-21	-6	?	?
CCCCN(C=O)c1c(CC)nc2ccc(C(=O)Nc3cc(-c4ccccc4)ccc3OC)cn12	?	1	-70*	-9	16µM*	?
CCC/C=C/c1ccc(CN2C(C)C(=O)N(Cc3cn(CCC4OCCO4)nn3)CCS2(=O)=O)cc1 (stereo not drawn)	0%	7	10	0	15µM*	?
COc1ccccc1NC(=O)N1CCN(c2ccc3nnc(-c4ccc(F)cc4)n3n2)CC1	-5%	7	-52*	-2	?	18µM*
CO	nt	nt	nt	2	-3%	5%
O=C(/C=C\c1cn(-c2ccccc2)nc1-c1ccc2c(c1)OCCO2)N1CCOCC1	-20%	53	-22	2	10µM*	?
COc1ccc(Cl)c(-c2cc(C(=O)NCc3ccc(C(F)(F)F)cc3)[nH]n2)c1	4%	-10	-28	-15	?	16µM*
Cc1cc(C)c(S(=O)(=O)N/N=C/c2ccc3c(c2)OCO3)c(C)c1	-1%	-71*	11	6	-9%	?
c1ccc2c(c1)CCN(C1=Nc3cccc4cccc1c34)C2	nt	-1	-91*	-6	?	?
CCN(CCO)C(=O)c1ccc2nc(Cc3ccc(OC)cc3)oc2c1	nt	21	10	23	-17%	-2%
Cc1cc(C(=O)Nc2ccccc2-c2nc(CNC(=O)c3cc4ccccc4cn3)c(C)o2)c(C)o1	nt	nt	nt	nt	-2%	0%[9.04 µM]
Cc1cc(C)cc(NC(=O)CSc2nc(-c3ccccc3)c3cc(F)ccc3n2)c1	0%	nt	nt	4	18µM*	18µM*
